Screens: PubChem BioAssay, National Center for Advancing Translational Sciences (NCATS)
Shown is part of a subset that was picked to be rich in hits.
HT1080 IDH1KD tx = toxicity to HT-1080 IDH1 knockdown cells (counter line); AID 686971; Potency, µM (doses to about 46.1 µM), without a hit: at the top dose activity, negative = toxicity, most hits filed as cytotoxic; HT-1080 IDH1 knockdown viability, ATP luminescence, 48 h; actives 2% (n = 360,000);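 note: potency is the fitted concentration of half-maximal effect; 0% = DMSO wells and -100% = cell-free medium wells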
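In this qHTS, HT-1080 cells depleted of IDH1 are exposed for 48 h at 37 °C to compound titrations. Toxicity is scored from CellTiter-Glo luminescence, with DMSO as full viability and medium alone as none.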
TDP1 cell CPT = growth inhibition of DT40 Tdp1-/-;hTDP1 cells with camptothecin (screen for TDP1 inhibitors); actives 12% (n = 420,000); Potency, µM (doses to about 46.2 µM), without a hit: at the highest dose activity change, negative = growth inhibition, usual class: inhibitors; chicken DT40 Tdp1-/-;hTDP1 cells + 20 nM CPT, ATP luminescence, 48 h; AID 686979; note: potency is the fitted concentration of half-maximal effect; nearly all actives have a fitted effect of over 55% in size
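Chicken DT40 Tdp1-/- cells stably complemented with human TDP1 were seeded at 400 cells/well in medium containing 20 nM camptothecin, exposed to pin-transferred compounds, and grown at 37 °C for at least 48 hr. Viability was read as ATP luminescence.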
TDP1 cell noCPT = qHTS for Inhibitors of human tyrosyl-DNA phosphodiesterase 1 (TDP1): qHTS in cells in absence of CPT. DT40 Tdp1-/- hTDP1 cells, no CPT, ATP luminescence, 48 h. Potency, µM (highest dose often 46.2 µM), for inactives: top-dose activity change, negative = growth inhibition, hits mostly inhibitors. actives 15% (n = 420,000). AID 686978, 2013; note: potency is the fitted concentration of half-maximal effect; nearly all actives have a fitted effect of over 55% in size
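Readout: luminescence from CellTiter-Glo after 30 min in the dark at RT. Cells: DT40 Tdp1-/- with stable hTDP1, 400/well. Exposure: compounds alone, ≥48 hr, 37 °C.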
ALOX12 inh = blocks human arachidonate 12S-lipoxygenase. purified 12hLO, xylenol orange hydroperoxide absorbance. P18054. actives 1.1% (n = 580,000). Potency, µM (highest dose often 108 µM), inactives show at the top dose activity change, negative = inhibition, usual class: inhibitors. AID 1671190; note: potency is the fitted concentration of half-maximal effect
Target sequence (P18054 whole entry, looked up): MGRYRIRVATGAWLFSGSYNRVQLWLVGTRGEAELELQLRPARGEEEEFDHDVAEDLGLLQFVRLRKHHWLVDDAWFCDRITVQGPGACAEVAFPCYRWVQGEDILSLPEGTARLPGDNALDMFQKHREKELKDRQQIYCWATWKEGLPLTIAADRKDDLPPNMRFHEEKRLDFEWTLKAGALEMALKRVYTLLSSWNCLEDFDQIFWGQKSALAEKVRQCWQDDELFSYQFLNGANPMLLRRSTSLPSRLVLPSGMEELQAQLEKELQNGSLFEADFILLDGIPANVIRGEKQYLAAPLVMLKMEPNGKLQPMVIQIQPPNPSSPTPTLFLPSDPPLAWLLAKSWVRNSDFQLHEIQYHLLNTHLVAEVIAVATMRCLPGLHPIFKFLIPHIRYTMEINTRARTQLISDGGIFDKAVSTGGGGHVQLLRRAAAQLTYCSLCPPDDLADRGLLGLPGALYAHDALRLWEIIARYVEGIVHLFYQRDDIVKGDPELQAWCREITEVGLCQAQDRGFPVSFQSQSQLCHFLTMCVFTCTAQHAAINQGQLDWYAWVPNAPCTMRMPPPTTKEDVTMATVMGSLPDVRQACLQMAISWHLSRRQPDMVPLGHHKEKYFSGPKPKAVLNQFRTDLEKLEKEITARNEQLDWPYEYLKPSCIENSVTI
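Purified human 12hLO at 150 nM in 25 mM Hepes, 0.01% Triton X-100, pH 7.0, preincubated 15 min at room temperature with compound. Reaction started with 40 uM arachidonic acid, 30 min at room temperature. Hydroperoxide measured by Fe-xylenol orange, 573/405 nm absorbance ratio.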
HT1080NT lethal = kills 2HG-producing HT-1080-NT fibrosarcoma cells; actives 1.6% (n = 360,000); AID 686970; HT-1080-NT fibrosarcoma viability, CellTiter-Glo ATP luminescence, 48 h; Potency, µM (highest dose often 46.1 µM), inactives show at the highest dose activity, negative = less viability, most hits filed as cytotoxic;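 note: NT is the 2HG producing partner of a matched IDH1 knockdown line; potency is the fitted concentration of half-maximal effect; 0% = DMSO-treated cells and -100% = media-only wells without cells; nearly all actives have a fitted effect of over 55% in size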
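Toxicity toward the 2HG-producing NT line was scored as %Activity, normalised to DMSO and no-cell wells, from CellTiter-Glo luminescence after 48 hours' treatment.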
IL-1B inflam inh = inflammasome signaling inhibition, IL-1 beta readout. actives 4.7% (n = 360,000). THP-1 LPS/ATP IL-1B secretion, AlphaLISA, 16 h; hits give low values. AID 743279. activity change, % at 57.5 µM; in the data active = activity change below about -50%; inconclusive = mostly about -30% to -49%
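THP-1 cells pretreated 1 hr with compounds (up to 57.5 uM final), then stimulated with LPS (250 ng/mL final) plus ATP (1.25 mM final); secreted IL-1B measured by AlphaLISA after 16 hr, decreased signal indicating inhibition.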
* hit, by the source's call; ? = inconclusive; . = not tested or not shown; [ ] = another dose, or the depositor's remark. Unless noted, calls come from the whole dose curve; as a rule, active = well fitted curve in the direction sought with a large enough effect; inconclusive = small, poorly fitted or top-dose-only effect, or another doubt; inactive = no such curve, though single readings can be large; an effect the other way counts as inactive or inconclusive. Unless noted, % is set by controls: 0 for no effect and ±100 for the full control effect.

SMILES | HT1080 IDH1KD tx | TDP1 cell CPT | TDP1 cell noCPT | ALOX12 inh | HT1080NT lethal | IL-1B inflam inh
O=C(c1ccc(CC2CCCNC2)cc1)N1CCc2nc[nH]c2C1 (stereo unspecified) | . | . | . | 52% | . | .
CN(c1ccccc1)S(=O)(=O)c1ccc(NC(=S)NC(=O)c2ccccc2)cc1 | -9%[9.24 µM] | ? | 26µM* | 14µM* | -2% | 11
COC(=O)C1=C(C)N(Cc2ccc(Br)cc2)C(=S)NC1c1ccc(OC)cc1 (stereo unspecified) | . | . | . | 45µM* | . | .
CC(C)C[C@H]1CNC(=O)C(=O)N1C[C@H]1CCCN1C[C@H](CC(C)C)N1C[C@H](Cc2ccccc2)N(CCc2ccccc2)C(=O)C1=O | 21% | 21µM* | 29µM* | ? | 12% | 27
S=c1[nH]nc(C2CCCCC2)n1/N=C/c1ccccc1 | 16% | -7% | 3% | 0% | 8% | 10
CC(=O)c1ccc(N2CCN(C(=O)Nc3ccc(C(C)C)cc3)CC2)cc1 | ? | ? | 16µM* | 2% | ? | -26
CCOc1ccc(C(=O)Nc2nc3ccccc3[nH]2)cc1OCC | -28% | 21µM* | 8.2µM* | ? | ? | 31
CCOC(=O)[C@]12CCC=C1N(Cc1cccc3ccccc13)C(=O)[C@H](CC(=O)NCc1ccc(OC)c(OC)c1)C2 | ? | ? | 16µM* | -3% | ? | ?
CCC(C)N(CCNC(=O)c1ccc2c(c1)NC(=O)c1ccccc1S2)C1CCCCC1 (stereo unspecified) | ? | 15µM* | 2.9µM* | -27% | ? | -86*
OC(Cc1ccccc1)c1ncc(-c2ccc(Cl)cc2)[nH]1 (stereo unspecified) | ? | ? | 16µM* | -12% | ? | 7
CC1Oc2ccc(NC(=O)c3cccs3)cc2CN(Cc2ccccc2)C1=O (stereo unspecified) | . | . | . | 16% | . | .
C1CC(Cc2noc(C3CCOCC3)n2)CN1 (stereo unspecified) | . | . | . | 49% | . | .
O=C(CN1CCCC1)Nc1nc(-c2ccc(Cl)cc2)cs1 | -6% | 26µM* | 16µM* | . | -23% | -11
Cc1ccc(S(=O)(=O)N2CCC(C(=O)O)CC2)cc1F | . | . | . | 3% | . | .
Cc1ccccc1OCC(=O)NC(C)c1ccccc1 (stereo unspecified) | -4% | ? | ? | 18% | -1% | -2
CCCCNC(=O)c1cccc(NC(=O)c2nsc3ccccc23)c1 | . | ? | ? | 0% | . | .
CCc1c(C)nc2cc(-c3ccc(OC)cc3)[nH]n2c1=O | 7% | 21µM* | 15µM* | -6% | -2% | -6
COCCNC(=O)C1CCCN(S(=O)(=O)c2ccc3c(ccn3C)c2)C1 (stereo unspecified) | . | -29% | 5% | -20% | . | .
O=C1C(=O)c2c(ccc3ccccc23)-c2ccccc21 | 1.8µM* | 0.58µM* | 0.52µM* | -9% | 4.6µM* | -87*
O=C(NCc1ccc(F)cc1)c1ccc(CSc2nc3ccncc3n2Cc2ccc(F)cc2)cc1 | . | 23µM* | -97% | -6% | . | .
COc1cc(NC(=O)c2c3c(nc4ccccc24)CCC3)cc(OC)c1 | -29% | -29% | -8% | -5% | ? | 13
CN1C[C@@H](NC(=O)c2ccccc2)C[C@H]1c1nc(-c2ccncc2)no1 | . | . | . | 19%[176 µM] | . | .
COc1ccc(N(Cc2ccccc2)C(=O)c2ccccc2[N+](=O)[O-])cc1 | -5% | ? | 9.2µM* | 24% | -10% | -17
COc1c(F)cc([C@@H]2C[C@H](NC(C)=O)C[C@H](C(C)C)O2)cc1Cl | . | . | . | 36% | . | .
CC(=O)N(C1CC1)C1CCOC2(CCN(C(=O)Nc3ccc4c(c3)OCCO4)CC2)C1 (stereo unspecified) | . | . | . | 13% | . | .
COc1ccccc1N1CCN(c2ncnc3c2c(-c2ccccc2)cn3-c2cccc(C)c2)CC1 | . | 18µM* | ? | -6% | . | .
COC(=O)N1CCC2(CC1)CCN(C(c1ccccc1)c1ccccc1)CC2 | . | -6% | ? | -2%[57.4 µM] | . | .
COCCn1nc2n(c1=O)CCN(S(=O)(=O)c1c(C)nn(C)c1C)CC2 | . | . | . | 3% | . | .
